Screens deposited in PubChem by several laboratories.
CYP2C9 inh: human CYP2C9 inhibition. CYP2C9 Supersomes, luciferin-H conversion, luminescence. P11712. inhibition, % at 5 µM. 96,000 compounds, 20% hits. AID 777;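 active = blocking of liver enzyme CYP2C9 beyond about 50% at 5 µM, limit read from the data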
Plk1 PBD FP: inhibitors of human Plk1 polo box domain binding; P53350; Plk1 PBD phosphopeptide binding, fluorescence polarization; inhibition, %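 (tested at about 20 µM)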; 97,000 compounds, 0.13% hits; AID 693; in the data active = inhibition above about 34%, passing the limit was not always enough
PLK1 inh: PLK1 (human) kinase inhibition | P53350 | recombinant PLK1 kinase, TR-FRET peptide phosphorylation | inhibition, % at 10 µM | 97,000 compounds, 0.53% hits | AID 619;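 active = inhibition of 50% or more in the single-concentration screen; inactive = inhibition below 50%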
CYP2C19 inhib: human CYP2C19 inhibition | P33261 | CYP2C19 Supersomes, luciferin-H EGE luminescence, 30 min | inhibition, % at 5 µM | 96,000 compounds, 21% hits;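 active = CYP2C19 inhibition above a set limit at 5 µM in the primary screen, cut at about 50% in these data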
Target sequence (P33261 whole entry, looked up): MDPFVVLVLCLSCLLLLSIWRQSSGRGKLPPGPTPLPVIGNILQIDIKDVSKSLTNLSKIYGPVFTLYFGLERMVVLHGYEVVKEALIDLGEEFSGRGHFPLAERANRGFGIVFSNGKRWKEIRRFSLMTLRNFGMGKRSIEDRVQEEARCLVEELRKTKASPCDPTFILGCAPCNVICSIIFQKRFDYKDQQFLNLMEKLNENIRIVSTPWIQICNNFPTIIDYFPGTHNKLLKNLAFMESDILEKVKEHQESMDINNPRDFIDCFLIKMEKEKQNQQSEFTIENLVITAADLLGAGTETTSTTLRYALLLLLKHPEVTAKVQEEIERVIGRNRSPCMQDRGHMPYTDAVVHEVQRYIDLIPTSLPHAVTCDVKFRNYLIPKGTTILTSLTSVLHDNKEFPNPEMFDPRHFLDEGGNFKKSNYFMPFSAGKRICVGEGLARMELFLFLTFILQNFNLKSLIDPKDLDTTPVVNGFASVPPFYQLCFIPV
CYP2C19 act: increases human CYP2C19 enzyme activity | P33261 | recombinant CYP2C19, luciferin-H EGE luminescence; hits give high values; 0 = fully inhibited enzyme, 1 = untreated enzyme | activation factor at 5 µM | 96,000 tested, under 10 active | AID 1025;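 active = activation factor of at least 2 at 5 µM in the primary screen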
CYP2C9 act: CYP2C9 (human) activation; P11712; recombinant CYP2C9, luciferin-H conversion, luminescence; hits give high values; factor 1 = untreated enzyme, 0 = blocked; activation factor at 5 µM; 96,000 compounds, 1.4% hits; AID 1024;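 active = activation factor of 2 or more for CYP2C9 at a 5 µM dose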
Hits are given with their value; – = inactive; · = no result shown. Compounds with a hit are over-represented: about 28% of the library has one in this group of screens.

SMILES	CYP2C9 inh	Plk1 PBD FP	PLK1 inh	CYP2C19 inhib	CYP2C19 act	CYP2C9 act
COC(=O)C(C)N1C(=O)S/C(=C/c2cc(C)n(C(C)C)c2C)C1=O (stereo not given)	–	–	–	–	–	–
O=C(CSCc1cccc(F)c1)N1CCN(c2ccccc2)CC1	58	·	·	52	–	–
CC(C)c1ccc(OCc2nc(-c3ccccn3)no2)c(Br)c1	–	–	–	–	–	–
COc1cc(OC)c(C(=O)Nc2ccc(S(=O)(=O)Nc3ncccn3)cc2)cc1OC	–	–	–	–	–	–
COc1cccc(N2CC(C(=O)NC3CCCCC3)CC2=O)c1 (stereo not given)	–	·	·	–	–	2.3
COc1c(C)cc(Br)cc1C(=O)Nc1cccc(-c2nc3ncccc3o2)c1	54	–	–	92	–	–
COc1ccc(CCNC2CCN(C)CC2)cc1OC	74	–	–	–	–	–
Cc1cccc(N2CCCn3c2nc2c3c(=O)n(CCN3CCOCC3)c(=O)n2C)c1	–	–	–	–	–	–
CCCNC(=O)NC(=O)CSc1nc2ccccc2n1CC(C)C	53	–	–	88	–	–
COc1cccc(-c2nnc(SCC(=O)Nc3ccc(OC)c(OC)c3)n2N)c1	–	–	–	–	–	–
CC1=C(C(=O)OCC2CCCO2)C(c2cccc(C(F)(F)F)c2)C2=C(CC(c3ccco3)CC2=O)N1 (stereo not given)	88	–	–	94	–	–
COc1ccc(OC)c(S(=O)(=O)NCCO)c1	–	–	–	–	–	–
CCC(C)(C)n1nnnc1CN(Cc1cc2cc(OC)c(OC)cc2[nH]c1=O)C1CCCC1	–	–	–	–	–	–
CCOc1ccc(C2CC(c3ccc(CC)cc3)n3nc(N)nc3N2)cc1 (stereo not given)	–	·	·	–	–	–
CCOC(=O)CN1C=C(c2ccc3ccccc3n2)C(C[N+](=O)[O-])c2ccccc21 (stereo not given)	92.3	–	–	72.2	–	–
C=CCNC(=O)C1=NOC(CNC(=O)c2c(-c3ccccc3Cl)noc2C)C1 (stereo not given)	–	–	–	–	–	–
C=CCn1c(CC(=O)OC)csc1=Nc1ccc(C(C)=O)cc1	–	–	–	78.0	–	–
CC1(C)CC(=O)C2=C(C1)OC1=C(C(=O)CC(C)(C)C1)C2c1ccccc1	–	–	–	–	–	–
CCN(CC)C(=O)CSc1nnc(COc2ccccc2)n1CC	–	–	–	–	–	–
O=C(Cn1nc(-c2ccccc2)c2ccccc2c1=O)Nc1cccnc1	72.0	–	–	–	–	–
COc1ccc(-n2nnnc2Sc2ccc(S(=O)(=O)N3CCOCC3)cn2)cc1	–	·	·	–	–	–
COc1ccc(-c2noc(CSc3nc4ccccc4c(=O)n3-c3ccc(C)cc3)n2)cc1	66	–	–	63	–	–
COc1ccccc1OCCNC(=O)c1ccc(S(=O)(=O)N(C)C)cc1	–	–	–	–	–	–
C/C(=C\C(=O)c1ccccc1)NNc1nc2ccccc2s1	–	–	–	60.8	–	–
O=C(CSc1ccccc1)N1CCc2ccccc21	–	–	–	94.2	–	–
SMILES	CYP2C9 inh	Plk1 PBD FP	PLK1 inh	CYP2C19 inhib	CYP2C19 act	CYP2C9 act
O=C(CCC1COc2ccccc2O1)NC1CCCCC1 (stereo not given)	–	–	–	56.4	–	–
CCOC(=O)c1cc2sccc2n1CCCN1C(=O)c2ccccc2C1=O	69	–	–	–	–	–
CCCNC(=O)CN(c1ccc(F)cc1)S(=O)(=O)c1ccc2c(c1)OCCO2	85	–	–	81	–	–
N#Cc1cc2c(nc1SCc1ccccc1)CCC2	·	–	–	·	·	·
CCC(=O)c1c[nH]c(C(=O)NCCCn2ccnc2)c1	83	–	–	76	–	–
COc1ccc(NC(=O)NCc2cccnc2)cc1OC	–	–	–	–	–	–
O=S(=O)(c1ccc(OCC(O)CN2CCN(c3ccccc3O)CC2)cc1)N1CCOCC1 (stereo not given)	54	–	–	–	–	–
COC(=O)c1ccc(NC(=O)Cn2nc(SC)n(N)c2=S)cc1	–	·	·	–	–	–
Cc1cc(C(=O)NC2=NCCS2)cs1	·	–	–	·	·	·
Cc1nnc(SCC(=O)NCc2ccc(Cl)cc2)[nH]c1=O	–	·	·	–	–	–
COC(=O)c1ccc(N2CCN(S(=O)(=O)c3c(C)cc(C)cc3C)CC2)c([N+](=O)[O-])c1	–	–	–	–	–	–
C=CCn1c(N)c(C(=O)NCc2cccnc2)sc1=S	77.5	–	–	96.1	–	–
Cc1ccc(-c2nn(-c3cc(Cl)ccc3[N+](=O)[O-])c(=O)c3ccccc23)cc1	–	–	–	51.4	–	–
CCOc1cc(C(=O)OCC(=O)Nc2cc(C)on2)cc(OCC)c1OCC	–	–	–	–	–	–
Clc1ccc2nc(SCc3nnc(-c4ccccc4)o3)[nH]c2c1	76	–	–	86	–	–
c1nc(N2CCC3(CC2)OCCO3)c2c3c(sc2n1)CCCC3	63	–	–	85	–	–
CCn1c(C)c(CCC(=O)O)c(=O)n2nc(-c3ccccc3OC)cc12	–	–	–	–	–	–
COc1ccc(/C=N/NC(N)=S)cc1OC(=O)c1ccccc1	–	–	–	–	–	–
COc1ccc(-n2nccc2-c2nn(-c3cccc(OC)c3)c(=O)n(C)c2=O)cc1	62	–	–	89	–	–
CC(C)c1[nH]c(=O)c(C#N)c2c1COC(C)(C)C2	–	–	–	–	–	–
CCOC(=O)C1C(=O)NC(SC)=C(C#N)C1c1ccccc1F (stereo not given)	–	·	·	90.9	–	–
CC(C)NC(=O)c1onc(CSc2ccccc2)c1C(=O)O	–	–	–	–	–	–
Brc1ccc(-c2cn3ccccc3n2)s1	–	–	–	–	–	–
COc1ccc(C(=O)/C=C/c2ccc(OC)c(COc3ccc(F)cc3)c2)cc1	52	–	–	–	–	–
COC(=O)c1ccc(Cn2cc(Cl)cn2)cc1	53	–	–	99	–	–
SMILES	CYP2C9 inh	Plk1 PBD FP	PLK1 inh	CYP2C19 inhib	CYP2C19 act	CYP2C9 act
CCOC(=O)c1ccc(NC(=S)NCCc2ccccc2)cc1	66	–	–	–	–	–
Fc1ccc(-c2nnc3ccc(N4CCCC4)nn23)cc1	–	·	·	–	–	–
Cc1cccc(-c2nnc(SCC#N)n2-c2ccccc2)c1	–	–	–	51.4	–	–
C/C(N)=C(/C#N)C(=O)COC(=O)CCSc1ccccc1Cl	–	–	–	64	–	–
Clc1ccc(OCc2nc(-c3ccncc3)no2)c(Br)c1	95	·	·	94	–	–
COc1ccc2cc(C(=O)c3ccccc3)c(=O)oc2c1	–	–	–	92	–	–
COCCN(CC(=O)Nc1cccc(C)c1)S(=O)(=O)c1ccc(S(=O)(=O)N2CCCC2)cc1	61	–	–	–	–	–
COCCn1c(C)cc(C(=O)COC(=O)C23CC4CC(CC(O)(C4)C2)C3)c1C	–	–	–	–	–	–
